Screening results from PubChem BioAssay.
HTT cytoprotect: cytoprotection in Huntington HTT-Q103 PC12 cell model; PC12 HTT-Q103 induced, cytoprotection, ATP luminescence, 40 h; Potency, µM (doses to about 56.4 µM), without a hit: cytoprotection (ATP increase), hits mostly activators; 230,000 tested, 0.14% active; note: potency is the fitted concentration of half-maximal effect; % of control where 0% means no effect; nearly all actives have a fitted effect of over 45% in size
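ATP quantification (ATPlite) reports survival of PC12 cells in which tebufenozide, 100 nM final, switches on Htt exon 1 with 103 glutamines linked to GFP; compounds are titrated.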
ALDH1A1 block: blocks purified human ALDH1A1 activity. 220,000 tested, 7.3% active. Purified ALDH1A1, NADH fluorescence, propionaldehyde substrate. Potency, µM (top dose mostly 75.3 µM), without a hit: at the highest dose activity, negative = inhibition, usual class: inhibitors. AID 1030; active = well fitted inhibition curve with a large enough effect, not every such curve was filed as active; inconclusive = small, poorly fitted or top-dose-only effect, or another doubt; inactive = no such curve, though single readings can be large or run the other way;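 note: potency is the fitted concentration of half-maximal effect; plate controls were no enzyme wells and a reference inhibitor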
KDM4E inh: inhibitors of human JMJD2E histone demethylase. B2RXH2. JMJD2E catalytic domain, FDH-coupled NADH fluorescence (FDH is formaldehyde dehydrogenase). Potency, µM (titrated, usually from 57.1 µM), for inactives: at the highest dose activity change, negative = inhibition, actives largely listed as inhibitors. 230,000 tested, 1.6% active; active = well fitted inhibition curve with a large enough effect, not every such curve was filed as active; inconclusive = small, poorly fitted or top-dose-only effect, or another doubt; inactive = no such curve, though single readings can be large or run the other way;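 note: potency is the fitted concentration of half-maximal effect; 0% = wells with enzyme and -100% = buffer wells without enzyme; nearly all actives have a fitted effect of over 50% in size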
Target sequence (B2RXH2 1-337 limits assumed): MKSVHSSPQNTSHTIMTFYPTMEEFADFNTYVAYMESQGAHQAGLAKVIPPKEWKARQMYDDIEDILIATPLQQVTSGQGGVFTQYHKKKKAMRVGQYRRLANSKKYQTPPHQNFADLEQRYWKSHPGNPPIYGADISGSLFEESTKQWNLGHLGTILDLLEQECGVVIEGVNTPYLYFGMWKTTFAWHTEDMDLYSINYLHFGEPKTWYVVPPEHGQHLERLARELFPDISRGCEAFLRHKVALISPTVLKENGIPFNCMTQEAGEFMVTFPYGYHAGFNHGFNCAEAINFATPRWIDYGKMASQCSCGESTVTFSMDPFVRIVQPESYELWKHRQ
HPGD inh: blocks human HPGD enzyme activity; P15428; purified HPGD, NADH fluorescence kinetic, PGE2 substrate; Potency, µM, for inactives: at the top dose activity change, negative = inhibition, usual class: inhibitors; 150,000 tested, 4.3% active; AID 894; active = well fitted inhibition curve with a large enough effect, not every such curve was filed as active; inconclusive = small, poorly fitted or top-dose-only effect, or another doubt; inactive = no such curve, though single readings can be large or run the other way; note: potency is the fitted concentration of half-maximal effect; % is set by controls: 0 for no effect and ±100 for the full control effect
Target sequence (P15428 whole entry, looked up): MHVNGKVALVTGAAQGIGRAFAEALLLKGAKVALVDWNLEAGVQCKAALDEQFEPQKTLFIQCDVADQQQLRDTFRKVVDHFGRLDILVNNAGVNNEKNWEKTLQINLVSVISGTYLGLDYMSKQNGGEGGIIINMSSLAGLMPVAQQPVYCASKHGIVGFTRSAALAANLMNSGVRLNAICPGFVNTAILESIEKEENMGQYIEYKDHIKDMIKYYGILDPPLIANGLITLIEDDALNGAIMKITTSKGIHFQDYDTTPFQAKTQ
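20 nM HPGD preincubated 15 min at room temperature with compound in 50 mM Tris-HCl pH 8, 0.01% Tween 20. Started with 1 mM NAD+ and 30 uM prostaglandin E2; NADH fluorescence (360/450 nm) read 5 times over 30-s intervals, last minus first.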
CBFb-RUNX1 inh: inhibitors of human CBF-beta and RUNX1 interaction. AlphaScreen CBFb-His/RUNX1-biotin binding, biochemical. 230,000 tested, under 10 active. Potency, µM (titrated, usually from 59.8 µM), inactives show at the top dose activity, negative = inhibition, hits mostly inhibitors; note: % of control where 0% means no effect
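Bead-based AlphaScreen assay; binding partners His-tagged CBF-beta and biotinylated RUNX1 at 30 nM each. Compound exposure 15 min after a 20-min protein preincubation; bead step 90 min; all steps at room temperature.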
HTT aggregate: reduces HttQ103-GFP aggregates in PC12 cells. PC12 HttQ103-GFP aggregates, Acumen cytometry, 40 h. Potency, µM (highest dose often 46.1 µM), inactives show at the top dose activity change, negative = inhibition, most hits filed as inhibitors. 220,000 tested, 1.1% active; note: potency is the fitted concentration of half-maximal effect; % is set by controls: 0 for no effect and ±100 for the full control effect; nearly all actives have a fitted effect of over 60% in size
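Huntingtin Q103 exon 1–GFP aggregates in induced PC12 cells (100 nM tebufenozide) were quantified by cytometry from lysates, with compounds dosed in titration.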
Active calls of the source: *; ! = not confirmed by another sample; [ ] = another dose, or the depositor's remark. Hits are enriched below; roughly 9.8% of the tested compounds scored in any of these assays. Unless noted, calls come from the whole dose curve; as a rule, active = well fitted curve in the direction sought with a large enough effect; inconclusive = small, poorly fitted or top-dose-only effect, or another doubt; inactive = no such curve, though single readings can be large; an effect the other way counts as inactive or inconclusive.

What do the screens show for `CCC(NC(C)C)C(O)c1ccc(O)c(O)c1` (configuration not stated)?
ALDH1A1 block: 5%; KDM4E inh: 13µM*; HPGD inh: -7%; CBFb-RUNX1 inh: 4%; HTT aggregate: inconclusive

How did CCN1C=C(C(=O)OC)C(c2cccc(OC)c2OC)C(C(=O)OC)=C1 do in these assays?
HTT cytoprotect: -15%; ALDH1A1 block: inconclusive; KDM4E inh: inconclusive; CBFb-RUNX1 inh: -10%; HTT aggregate: 2%

How did Cc1noc(/C=C/Nc2ccc(F)cc2F)c1[N+](=O)[O-] do in these assays?
HTT cytoprotect: -85%; ALDH1A1 block: 1.3µM*; KDM4E inh: -1%; CBFb-RUNX1 inh: 0%; HTT aggregate: -8%

What do the screens show for `CCCCCCNc1nc(-c2ccc(OC)cc2)c(CCC(=O)O)s1`?
HTT cytoprotect: 5%[10 µM]; ALDH1A1 block: 22µM*; KDM4E inh: -15%; HPGD inh: inconclusive; CBFb-RUNX1 inh: -3%; HTT aggregate: -7%

Results for CO[C@H]1COC(=O)C/C=C\[C@H](C)[C@H](OC)COC(=O)[C@@H](C)COC(=O)C/C=C\[C@@H]1C ?
HTT cytoprotect: inconclusive; ALDH1A1 block: 4%[13.5 µM]; CBFb-RUNX1 inh: 4%[13.1 µM]

How did CC1(C)Cc2ccccc2-c2nnc(-c3ccccn3)n21 do in these assays?
HTT cytoprotect: inconclusive; ALDH1A1 block: 7%; KDM4E inh: 8%; HPGD inh: -5%; CBFb-RUNX1 inh: 4%; HTT aggregate: 12%

How did Cc1cccc(N2CCN(C(=O)c3cc4c(C)nc5ccccc5c4o3)CC2)c1C do in these assays?
HTT cytoprotect: -1%

Results for Cc1c(C(=O)OCc2ccccc2)[nH]c2c1C(=O)CC(c1ccco1)C2 (configuration not stated) ?
HTT cytoprotect: -41%; ALDH1A1 block: 8.9µM*; KDM4E inh: -13%; HPGD inh: -28%; CBFb-RUNX1 inh: inconclusive; HTT aggregate: -16%

What do the screens show for `O=C(CCN1C(=O)C2CCCCC2C1=O)Nc1nc(-c2ccc(F)c(F)c2)cs1` (configuration not stated)?
HTT cytoprotect: -4%; ALDH1A1 block: inconclusive; KDM4E inh: -1%; CBFb-RUNX1 inh: 5%; HTT aggregate: -10%

Results for Cc1ccc(NC(=O)c2ccc(OC(=O)c3ccco3)cc2)cc1 ?
HTT cytoprotect: -75%[0.074 µM]; ALDH1A1 block: -1%; KDM4E inh: 3%; HPGD inh: -11%; CBFb-RUNX1 inh: -1%; HTT aggregate: -16%

Results for O=S(=O)(NNc1ccc(Cl)nn1)c1ccc(F)cc1 ?
HTT cytoprotect: 6%[10 µM]; ALDH1A1 block: 28µM*; KDM4E inh: -2%; HPGD inh: 3.5µM*; CBFb-RUNX1 inh: 2%; HTT aggregate: inconclusive

How did O=C(NCC1CCCO1)c1ccc(CNS(=O)(=O)c2cccc(Cl)c2)cc1 (configuration not stated) do in these assays?
HTT cytoprotect: -15%; ALDH1A1 block: inconclusive; KDM4E inh: 3%; CBFb-RUNX1 inh: 0%; HTT aggregate: 17%

Results for Nc1ccc(C(=O)c2cccs2)cn1 ?
HTT cytoprotect: -15%[10 µM]; ALDH1A1 block: 1%; KDM4E inh: -6%; CBFb-RUNX1 inh: 2%; HTT aggregate: -15%[9.22 µM]

What do the screens show for `CCOC(=O)c1c(C)[nH]c(C2=NNC(=Nc3ccccc3)SC2)c1C`?
HTT cytoprotect: 24%[10 µM]; ALDH1A1 block: 13µM*; KDM4E inh: -8%; CBFb-RUNX1 inh: -2%; HTT aggregate: 2%

Results for CCNC(=S)Nc1cccc(F)c1C ?
HTT cytoprotect: -6%; ALDH1A1 block: inconclusive; KDM4E inh: 8%; CBFb-RUNX1 inh: 12%; HTT aggregate: -1%

What do the screens show for `COC(=O)c1ccccc1NC(=O)CCS(=O)(=O)c1ccc(Br)cc1`?
HTT cytoprotect: -13%; ALDH1A1 block: inconclusive; KDM4E inh: inconclusive; CBFb-RUNX1 inh: inconclusive; HTT aggregate: 10%

Results for COc1ccc(-c2nnc(NC(=O)c3ccc(S(=O)(=O)N4CCc5ccccc5C4)cc3)o2)cc1 ?
HTT cytoprotect: -5%; ALDH1A1 block: -1%; KDM4E inh: 8%; HPGD inh: -23%; CBFb-RUNX1 inh: 4%; HTT aggregate: -16%

How did O=C(C1CCCCC1)N1CCCC(c2nc3c(nnn3Cc3ccccc3)c(=O)[nH]2)C1 (configuration not stated) do in these assays?
HTT cytoprotect: -29%; ALDH1A1 block: 16µM*; KDM4E inh: 6%; HPGD inh: 14µM*; CBFb-RUNX1 inh: -1%; HTT aggregate: 16%

How did O=C(CSCc1c(Cl)cccc1Cl)NCC1CCCO1 (configuration not stated) do in these assays?
HTT cytoprotect: -1%; ALDH1A1 block: inconclusive; KDM4E inh: 6%; HPGD inh: 5µM*; CBFb-RUNX1 inh: -1%; HTT aggregate: -16%

Results for O=C(COC(=O)Cc1cn2ccsc2n1)NC12CC3CC(CC(C3)C1)C2 ?
HTT cytoprotect: 15%[10 µM]; ALDH1A1 block: -6%; KDM4E inh: 7%; HPGD inh: 0%; CBFb-RUNX1 inh: 10%; HTT aggregate: 15%

What do the screens show for `CCN(CC(=O)Nc1ccc(N2CCOCC2)cc1)C(=O)c1ccc(C#N)cc1`?
HTT cytoprotect: -39%; ALDH1A1 block: 7%; KDM4E inh: 4%; CBFb-RUNX1 inh: 3%; HTT aggregate: 13%

What do the screens show for `COC(=O)CSc1[nH]c2ccccc2c1[N+](=O)[O-]`?
HTT cytoprotect: -6%[10 µM]; KDM4E inh: -10%; CBFb-RUNX1 inh: 9%; HTT aggregate: -36%[9.22 µM]

What do the screens show for `Nc1nc(-c2ccccc2)c(N=Nc2ccc(Cl)cc2)s1`?
HTT cytoprotect: -5%[10 µM]; ALDH1A1 block: 28µM*; KDM4E inh: -6%; HPGD inh: inconclusive; HTT aggregate: -8%

What do the screens show for `Cc1ccccc1-n1nnnc1-c1ccccc1`?
HTT cytoprotect: -6%; ALDH1A1 block: 4.5µM*; KDM4E inh: 1%; HPGD inh: -13%; CBFb-RUNX1 inh: 4%; HTT aggregate: -20%

How did C=CCc1ccc(OCCCN2CCCC(C)C2)c(OC)c1 (configuration not stated) do in these assays?
HTT cytoprotect: -10%; ALDH1A1 block: 16µM*; KDM4E inh: inconclusive; HPGD inh: -11%; CBFb-RUNX1 inh: 2%; HTT aggregate: -2%

What do the screens show for `CN(c1ccc(OCC(=O)OCC(=O)Nc2ccc(Br)cc2)cc1)S(=O)(=O)c1cccs1`?
HTT cytoprotect: inconclusive; ALDH1A1 block: -12%; KDM4E inh: -7%; HPGD inh: -9%; CBFb-RUNX1 inh: -13%; HTT aggregate: 3%
